From PMC11006913 come the findings set out here.

Common to all, as to assay: PBM; 200 nM protein, PBS
Details in all cases: dsDNA, one strand shown

Test [1] addresses ALX4 (Homo sapiens, UniProt Q9H161 200-286).
For test [2], the target named is HOXB6 (Homo sapiens, UniProt P17509 132-218, K202E).
The target in test [3] is ALX4 (Homo sapiens, UniProt Q9H161 200-286, Q225E).
In test [4] the target is HOXB6 (Homo sapiens, UniProt P17509 132-218).
Test [5] has as its target PRRX1 (Homo sapiens, UniProt P54821 80-166, F113S).
Test [6] addresses PRRX1 (Homo sapiens, UniProt P54821 80-166).

Sequence of ALX4 (Homo sapiens, UniProt Q9H161 200-286, Q225E) (Q9H161 200-286 Q225E): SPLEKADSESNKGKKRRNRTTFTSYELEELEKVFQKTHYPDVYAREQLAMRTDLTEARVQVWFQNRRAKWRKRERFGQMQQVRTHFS
Sequence of ALX4 (Homo sapiens, UniProt Q9H161 200-286) (Q9H161 200-286): as the sequence (Q9H161 200-286 Q225E) above, with E26Q counted along it
Sequence of HOXB6 (Homo sapiens, UniProt P17509 132-218) (P17509 132-218): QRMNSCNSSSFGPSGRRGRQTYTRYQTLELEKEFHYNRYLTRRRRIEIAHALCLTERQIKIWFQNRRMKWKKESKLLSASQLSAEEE
Sequence of HOXB6 (Homo sapiens, UniProt P17509 132-218, K202E) (P17509 132-218 K202E): as the sequence (P17509 132-218) above, with K71E counted along it
Sequence of PRRX1 (Homo sapiens, UniProt P54821 80-166) (P54821 80-166): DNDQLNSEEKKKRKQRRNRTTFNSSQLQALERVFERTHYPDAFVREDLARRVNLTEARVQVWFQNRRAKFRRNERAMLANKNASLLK
Sequence of PRRX1 (Homo sapiens, UniProt P54821 80-166, F113S) (P54821 80-166 F113S): as the sequence (P54821 80-166) above, with F34S counted along it

Regarding CTTCCCGC, the binding signal in the test with ALX4 [1] is 8.12 upbm affinity estimate (log intensity, higher = more binding, comparable within an allelic series); with HOXB6 [2] it was 9.12 upbm affinity estimate (log intensity, higher = more binding, comparable within an allelic series); in the test with ALX4 [3] it was 8.22 upbm affinity estimate (log intensity, higher = more binding, comparable within an allelic series); in the test with HOXB6 [4], 9.02 upbm affinity estimate (log intensity, higher = more binding, comparable within an allelic series).

For the sequence CTCGATCC, the binding signal was 8.2 upbm affinity estimate (log intensity, higher = more binding, comparable within an allelic series) in the test with ALX4 [1] and 8.33 upbm affinity estimate (log intensity, higher = more binding, comparable within an allelic series) with ALX4 [3].

With CCTCAGGC, the binding signal with ALX4 [1] is 8.2 upbm affinity estimate (log intensity, higher = more binding, comparable within an allelic series); with ALX4 [3] it was 8.19 upbm affinity estimate (log intensity, higher = more binding, comparable within an allelic series).

On to CGTGCTCC, for which the binding signal in the test with ALX4 [1] is 8.3 upbm affinity estimate (log intensity, higher = more binding, comparable within an allelic series); in the test with ALX4 [3], 8.41 upbm affinity estimate (log intensity, higher = more binding, comparable within an allelic series).

Take ATAACCAA: the binding signal with ALX4 [1] was 10.1 upbm affinity estimate (log intensity, higher = more binding, comparable within an allelic series); in the test with ALX4 [3] it was 9.6 upbm affinity estimate (log intensity, higher = more binding, comparable within an allelic series).

For the sequence GTCGGCGA, the binding signal in the test with ALX4 [1] is 8.22 upbm affinity estimate (log intensity, higher = more binding, comparable within an allelic series); in the test with PRRX1 [5], 9.28 upbm affinity estimate (log intensity, higher = more binding, comparable within an allelic series); with ALX4 [3], 8.22 upbm affinity estimate (log intensity, higher = more binding, comparable within an allelic series); with PRRX1 [6], 9.44 upbm affinity estimate (log intensity, higher = more binding, comparable within an allelic series).

As to GCAGACCC, the binding signal with ALX4 [1] is 7.9 upbm affinity estimate (log intensity, higher = more binding, comparable within an allelic series); in the test with ALX4 [3], 8.2 upbm affinity estimate (log intensity, higher = more binding, comparable within an allelic series).

Regarding CAGTCGCC, the binding signal in the test with ALX4 [1] was 8.23 upbm affinity estimate (log intensity, higher = more binding, comparable within an allelic series); with ALX4 [3] it was 8.19 upbm affinity estimate (log intensity, higher = more binding, comparable within an allelic series).

Take CTGTCCAC: the binding signal is 7.93 upbm affinity estimate (log intensity, higher = more binding, comparable within an allelic series) with ALX4 [1] and 8.3 upbm affinity estimate (log intensity, higher = more binding, comparable within an allelic series) in the test with ALX4 [3].

Take CCCCTCTC: the binding signal is 8.15 upbm affinity estimate (log intensity, higher = more binding, comparable within an allelic series) with ALX4 [1] and 8.2 upbm affinity estimate (log intensity, higher = more binding, comparable within an allelic series) with ALX4 [3].

Regarding CATGGGGG, the binding signal was 7.84 upbm affinity estimate (log intensity, higher = more binding, comparable within an allelic series) with ALX4 [1] and 7.96 upbm affinity estimate (log intensity, higher = more binding, comparable within an allelic series) with ALX4 [3].

For the sequence TCCGATAA, the binding signal with ALX4 [1] is 10.1 upbm affinity estimate (log intensity, higher = more binding, comparable within an allelic series); with ALX4 [3], 9.41 upbm affinity estimate (log intensity, higher = more binding, comparable within an allelic series).

For the sequence CCTAGAGA, the binding signal is 8.06 upbm affinity estimate (log intensity, higher = more binding, comparable within an allelic series) in the test with ALX4 [1] and 8.18 upbm affinity estimate (log intensity, higher = more binding, comparable within an allelic series) in the test with ALX4 [3].

Regarding ATAATACA, the binding signal in the test with ALX4 [1] is 11.1 upbm affinity estimate (log intensity, higher = more binding, comparable within an allelic series); with ALX4 [3], 10.4 upbm affinity estimate (log intensity, higher = more binding, comparable within an allelic series).

On to CCGCGAAG, for which the binding signal with ALX4 [1] is 8.14 upbm affinity estimate (log intensity, higher = more binding, comparable within an allelic series); with ALX4 [3], 8.32 upbm affinity estimate (log intensity, higher = more binding, comparable within an allelic series).

Consider CCGTCCCC, for which the binding signal with ALX4 [1] is 8.07 upbm affinity estimate (log intensity, higher = more binding, comparable within an allelic series); with ALX4 [3] it was 8.31 upbm affinity estimate (log intensity, higher = more binding, comparable within an allelic series).

CGGCGGGC: the binding signal with ALX4 [1] is 8.42 upbm affinity estimate (log intensity, higher = more binding, comparable within an allelic series); with ALX4 [3], 8.3 upbm affinity estimate (log intensity, higher = more binding, comparable within an allelic series).

Take AGAGCCTC: the binding signal is 7.96 upbm affinity estimate (log intensity, higher = more binding, comparable within an allelic series) in the test with ALX4 [1] and 7.95 upbm affinity estimate (log intensity, higher = more binding, comparable within an allelic series) in the test with ALX4 [3].

On to GTAAAATA, for which the binding signal was 10.2 upbm affinity estimate (log intensity, higher = more binding, comparable within an allelic series) in the test with ALX4 [1] and 9.6 upbm affinity estimate (log intensity, higher = more binding, comparable within an allelic series) in the test with ALX4 [3].

As to CTCGGGTC, the binding signal with ALX4 [1] was 8.18 upbm affinity estimate (log intensity, higher = more binding, comparable within an allelic series); with ALX4 [3] it was 8.25 upbm affinity estimate (log intensity, higher = more binding, comparable within an allelic series).

As for CCGTAGCC, the binding signal in the test with ALX4 [1] was 8.11 upbm affinity estimate (log intensity, higher = more binding, comparable within an allelic series); with ALX4 [3] it was 8.21 upbm affinity estimate (log intensity, higher = more binding, comparable within an allelic series).

As for CGACATCC, the binding signal in the test with ALX4 [1] is 7.95 upbm affinity estimate (log intensity, higher = more binding, comparable within an allelic series); with ALX4 [3], 8.23 upbm affinity estimate (log intensity, higher = more binding, comparable within an allelic series).

In the case of CCTCCTAC, the binding signal was 7.75 upbm affinity estimate (log intensity, higher = more binding, comparable within an allelic series) with ALX4 [1] and 8.06 upbm affinity estimate (log intensity, higher = more binding, comparable within an allelic series) in the test with ALX4 [3].

Turning to ATAAGCAC, the binding signal with ALX4 [1] was 9.96 upbm affinity estimate (log intensity, higher = more binding, comparable within an allelic series); with ALX4 [3], 9.46 upbm affinity estimate (log intensity, higher = more binding, comparable within an allelic series).

As to CCAGGACG, the binding signal with ALX4 [1] was 8.2 upbm affinity estimate (log intensity, higher = more binding, comparable within an allelic series); with ALX4 [3], 8.31 upbm affinity estimate (log intensity, higher = more binding, comparable within an allelic series).

In the case of TCGGCCGA, the binding signal in the test with ALX4 [1] was 7.94 upbm affinity estimate (log intensity, higher = more binding, comparable within an allelic series); with ALX4 [3], 8.39 upbm affinity estimate (log intensity, higher = more binding, comparable within an allelic series).

On to GGTTATCA, for which the binding signal with ALX4 [1] is 9.51 upbm affinity estimate (log intensity, higher = more binding, comparable within an allelic series); with ALX4 [3] it was 9.1 upbm affinity estimate (log intensity, higher = more binding, comparable within an allelic series).

As for TATTTTGA, the binding signal in the test with ALX4 [1] was 9.82 upbm affinity estimate (log intensity, higher = more binding, comparable within an allelic series); with ALX4 [3], 9.39 upbm affinity estimate (log intensity, higher = more binding, comparable within an allelic series).

ATAACCTC: the binding signal in the test with ALX4 [1] was 9.88 upbm affinity estimate (log intensity, higher = more binding, comparable within an allelic series); with ALX4 [3] it was 9.24 upbm affinity estimate (log intensity, higher = more binding, comparable within an allelic series).

Consider ACCTCCTC, for which the binding signal with ALX4 [1] is 8.28 upbm affinity estimate (log intensity, higher = more binding, comparable within an allelic series); with ALX4 [3], 8.12 upbm affinity estimate (log intensity, higher = more binding, comparable within an allelic series).
